Among all 3,700 compounds or so, fewer than 10 were called active. No rule for the calls is given here. A selection follows.

This test in a line: NMR binding screen, influenza A RNA promoter, Kd (AID 1637). The conditions noted are these: NMR binding to influenza A RNA promoter.
`NC(C(=O)O)C(O)c1ccccc1` (stereo not given): the Kd was > 4 mM (inactive).

In the case of `CC(=O)Nc1ccc(S(=O)(=O)N(C)C)cc1`, the Kd is > 4 mM (inactive).

On to `CN1C(=O)C2CC=C(Cl)CC2C1=O` (stereo not given), for which the Kd is > 4 mM (inactive).

For the compound `CNC(=O)CC1Sc2ccccc2NC1=O` (stereo not given), the Kd is > 4 mM (inactive).

Regarding `COc1ccc(/C=C2\SC(N)=NC2=O)cc1`, the Kd was > 4 mM (inactive).

For the compound `CCN1CC2(C)CC[C@H](OC)[C@]34C2[C@H](O)C2(OCO[C@@]25C[C@H](OC)[C@H]2C[C@]3(O)C5[C@H]2O)C14`, the Kd is > 4 mM (inactive).

With `Cc1cc(=O)oc2cc3c(cc12)OCCO3`, the Kd is > 4 mM (inactive).

Take `NC(=O)CSc1ccc2nnc(-c3ccccc3)n2n1`: the Kd was > 4 mM (inactive).

With `C[C@@H]1OC(O[C@H]2[C@H](OC(=O)[C@]34CCC(C)(C)CC3C3=CCC5[C@@]6(C)CC[C@H](OC7O[C@@H](C)[C@H](O[C@@H]8OC[C@@H](O)[C@H](O)[C@H]8O)[C@@H](O)[C@H]7O)C(C)(C)C6CC[C@@]5(C)[C@]3(C)CC4O)OC[C@H](O)[C@H]2O)[C@H](O)[C@H](O)[C@H]1O[C@@H]1O[C@H](CO)[C@@H](O)[C@H](O)[C@H]1O` (stereo not given in full), the Kd is > 4 mM (inactive).

Turning to `Cc1cc(N2C(=O)CCC2=O)n(-c2ccccc2)n1`, the Kd is > 4 mM (inactive).

As to `Cc1[nH]c2ccccc2c1C(=O)CSc1ncn[nH]1`, the Kd was > 4 mM (inactive).

On to `NC(=S)NC(=O)CN1C(=O)c2ccccc2C1=O`, for which the Kd is > 4 mM (inactive).

With `Cc1nc2[nH]onc2c2nccc(=O)c12`, the Kd was > 4 mM (inactive).

In the case of `CSc1nc(=O)[nH]c2c1CCC2`, the Kd is > 4 mM (inactive).

`CCn1nnc(NC(=O)c2ccccc2Br)n1`: the Kd was > 4 mM (inactive).

With `NC1=NC(=O)/C(=C/c2ccccc2[N+](=O)[O-])S1`, the Kd is > 4 mM (inactive).

As to `CC1(c2ccncc2)NC(=O)NC1=O` (stereo not given), the Kd was > 4 mM (inactive).

Consider `COC(=O)c1nc(-c2ccccc2)oc1N(C)C`, for which the Kd is > 4 mM (inactive).

In the case of `Nc1ccc(-n2cccc2)cc1`, the Kd is > 4 mM (inactive).

As to `COc1cc(OC)c2c(=O)c(OC)c(-c3ccc(OC)c(OC)c3)oc2c1`, the Kd is > 4 mM (inactive).

As for `CCc1ccccc1NC(=O)c1cnccn1`, the Kd is > 4 mM (inactive).

For `Cc1nnsc1C(=O)O`, the Kd is > 4 mM (inactive).

For `Cc1c(O)c(O)cc2c1CC=C1[C@@]2(C)CC[C@@]2(C)C3C[C@](C)(C(=O)O)CC[C@]3(C)CC[C@]12C` (stereo not given in full), the Kd was > 4 mM (inactive).

Turning to `Cc1ccn(S(=O)(=O)c2ccc(F)cc2)n1`, the Kd was > 4 mM (inactive).

As to `C(=N\c1nccs1)/c1cccnc1`, the Kd is > 4 mM (inactive).

Take `NC(=O)C1CCN(C(=O)c2ccccc2)CC1`: the Kd is > 4 mM (inactive).

For `COC[C@]12CN(C=O)C3[C@@H]4[C@H](OC)C1[C@]3(C1CC3(O)C(OC)C(O)C4(OC(C)=O)C1C3OC(=O)c1ccccc1)[C@@H](OC)C[C@H]2O` (stereo not given in full), the Kd was > 4 mM (inactive).

Consider `Nc1ccc2nsnc2c1`, for which the Kd is > 4 mM (inactive).

Consider `COc1cccc(/C=C/C(=O)O)c1C(C)C`, for which the Kd is > 4 mM (inactive).

Consider `CS(=O)(=O)NC1CCN(Cc2ccccc2)CC1`, for which the Kd was > 4 mM (inactive).

For `CC1=NN2C(=N)/C(=C\c3cccs3)C(=O)N=C2S1`, the Kd is > 4 mM (inactive).

`O=c1c2ccccc2oc2ccc(O)cc12`: the Kd was > 4 mM (inactive).

For the compound `Cc1occc1C(=O)NCc1ccccn1`, the Kd is > 4 mM (inactive).

For the compound `Cc1cc(OC(=O)c2ccco2)c([N+](=O)[O-])c(=O)[nH]1`, the Kd was > 4 mM (inactive).

For the compound `O=C(O)C1NCCc2ccccc21` (stereo not given), the Kd is > 4 mM (inactive).

Consider `O=C(NN1CCOCC1)c1ccccc1F`, for which the Kd is > 4 mM (inactive).

`COc1ccc(S(=O)(=O)N2CCOCC2)cc1C(C)C`: the Kd is > 4 mM (inactive).

On to `O=C(Nc1nccs1)c1ccc(=O)[nH]n1`, for which the Kd was > 4 mM (inactive).

Take `Cc1ccc(-c2nn3c(C)nnc3s2)cc1N`: the Kd was > 4 mM (inactive).

Consider `NC(=O)Cn1nnc(-c2ccc(C(F)(F)F)cc2)n1`, for which the Kd is > 4 mM (inactive).

For `NC(=S)CN1CCCC1=O`, the Kd is > 4 mM (inactive).

Take `O=C(O)CCCNC(=O)c1ccccc1C(=O)O`: the Kd is > 4 mM (inactive).

`COc1c(O)cc2c(c1O)[C@H]1O[C@H](CO)[C@@H](O)[C@H](O)[C@@H]1OC2=O`: the Kd is > 4 mM (inactive).

In the case of `Cn1cnc2cc(NC(=O)c3ccco3)ccc21`, the Kd is > 4 mM (inactive).

For `CS(=O)(=O)c1ccccc1C(=O)Nc1nccs1`, the Kd was > 4 mM (inactive).

As for `[O-][n+]1onc2c1CCc1c-2nc(-c2ccccc2)n1O`, the Kd was > 4 mM (inactive).

In the case of `CCCC(=O)N1CCSCC1`, the Kd was > 4 mM (inactive).

Regarding `O=C(Nc1cccnc1)N1CCOCC1`, the Kd was > 4 mM (inactive).

`CCSc1nc(N)c(NC(=O)c2ccco2)c(=O)[nH]1`: the Kd was > 4 mM (inactive).

Take `O=C(CC1SC(=O)NC1=O)Nc1nccs1` (stereo not given): the Kd was > 4 mM (inactive).

With `CC1(C)Cc2nc(N3CCOCC3)c(C#N)cc2CO1`, the Kd was > 4 mM (inactive).

As to `CSc1ccc(C(=S)N2CCN(C)CC2)cc1`, the Kd is > 4 mM (inactive).

Take `Cc1ccc(SCc2nc(-c3ccncc3)no2)cc1`: the Kd is > 4 mM (inactive).

`CC1=C/C(=C\c2c(O)[nH]c(=O)[nH]c2=O)C(C)=N1`: the Kd was > 4 mM (inactive).

With `O=C(O)CSCc1ccc(Cl)cc1`, the Kd is > 4 mM (inactive).

As for `CC(=O)N1CCN(S(=O)(=O)c2ccccc2)CC1`, the Kd was > 4 mM (inactive).

Regarding `Cc1c(N=Cc2ccco2)c(=O)n(-c2ccccc2)n1C`, the Kd was > 4 mM (inactive).

As to `COCCn1c(C)cc(O)cc1=O`, the Kd is > 4 mM (inactive).

Consider `O=c1[nH]cc(NCc2ccco2)c(=O)[nH]1`, for which the Kd is > 4 mM (inactive).

For `OCc1cccc2c1OCCO2`, the Kd is > 4 mM (inactive).

Regarding `NC(=O)C1CCN(S(=O)(=O)c2ccccc2)CC1`, the Kd was > 4 mM (inactive).

`O=C(CSc1ncn[nH]1)c1ccccc1`: the Kd was > 4 mM (inactive).

For `COc1cc2nc(N3CCNCC3)nc(N)c2cc1OC`, the Kd is 0.078 mM (active).

Regarding `CC(C)=NNC(=O)C(=O)NC(C)(C)C`, the Kd is > 4 mM (inactive).

With `Nc1cccc(NC(=O)c2cccs2)c1`, the Kd is > 4 mM (inactive).

For `O=c1[nH]cc(NCc2ccccc2)c(=O)[nH]1`, the Kd was > 4 mM (inactive).

For the compound `NC(=O)NC1C=CS(=O)(=O)C1` (stereo not given), the Kd is > 4 mM (inactive).

With `c1ccc(CCN2CCN(CCc3ccccn3)CC2)nc1`, the Kd was > 4 mM (inactive).

As to `CCOC(=O)CNc1ncnc2c1nnn2CC`, the Kd was > 4 mM (inactive).

Regarding `Cc1cc(=O)n2ncn(Cc3ccccc3)c2n1`, the Kd was > 4 mM (inactive).

`NC(=O)CSc1ccc(Br)cc1`: the Kd is > 4 mM (inactive).

As for `NC(=O)C1CCN(C(=O)c2ccccc2F)CC1`, the Kd was > 4 mM (inactive).

On to `CC(C)(C)NC(=O)CN1C(=O)c2ccccc2S1(=O)=O`, for which the Kd was > 4 mM (inactive).

With `Fc1ccc(-c2n[nH]c(=S)n2CC2CCCO2)cc1` (stereo not given), the Kd is > 4 mM (inactive).

Consider `O=S1(=O)NC(=NCc2ccco2)c2ccccc21`, for which the Kd is > 4 mM (inactive).

`COc1ccc2c(c1)c1n[nH]c(=S)nc1n2C`: the Kd is > 4 mM (inactive).

In the case of `O=c1[nH]c(O)c(C=NCc2cccs2)c(=O)[nH]1`, the Kd was > 4 mM (inactive).

With `Cc1ccc(/C=C2/C(=O)N=C(N)N2C)s1`, the Kd was > 4 mM (inactive).

In the case of `CCN1CCC(=NO)CC1`, the Kd was > 4 mM (inactive).

On to `COc1ccc(-c2c(O)c3c(OC)c4c(cc3oc2=O)OC(C)(C)CC4)cc1`, for which the Kd is > 4 mM (inactive).

On to `COc1cc(C)c(S(=O)(=O)N2CCN(C)CC2)cc1C`, for which the Kd is > 4 mM (inactive).

Take `COC(=O)c1ccc2nc[nH]c2c1`: the Kd is > 4 mM (inactive).

On to `CCCN1CCC(N2CCC(O)CC2)CC1`, for which the Kd is > 4 mM (inactive).

`COc1ccc(/C=C2/NC(=S)NC2=O)cc1`: the Kd is > 4 mM (inactive).

Consider `CNS(=O)(=O)c1cccs1`, for which the Kd was > 4 mM (inactive).

The values are drawn from PubChem BioAssay AID1637 (Sanford-Burnham Center for Chemical Genomics, 2009).
